Bioassay records deposited in PubChem BioAssay by National Center for Advancing Translational Sciences (NCATS).
ATXN2 expr inh: ATXN2 expression inhibition | HEK-293 ATXN2-luciferase reporter, luminescence, 24 h | Potency, µM (top dose mostly 57 µM), usual class: inhibitors | 360,000 tested, 0.72% active; note: nearly all actives have a fitted effect of over 55% in size
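qHTS (up to 57 uM final) was run with 24 h compound exposure of reporter cells at 37 °C. Each well was multiplexed: SteadyGlo luminescence measured ATXN2-luciferase expression after a fluorogenic Gly-Phe-AFC viability readout (25 uM final).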
Six1-Eya2 blk: inhibitors of human Six1/Eya2 interaction. Q15475+O00167. AlphaScreen GST-Six1/His-Eya2 binding, biochemical; stronger effect = lower value. activity change, % (test concentration not listed). 360,000 tested, 0.56% active. AID 651725; in the data active = activity change below about -65%; inconclusive = mostly about -30% to -63%
Target sequence (O00167 whole entry, looked up): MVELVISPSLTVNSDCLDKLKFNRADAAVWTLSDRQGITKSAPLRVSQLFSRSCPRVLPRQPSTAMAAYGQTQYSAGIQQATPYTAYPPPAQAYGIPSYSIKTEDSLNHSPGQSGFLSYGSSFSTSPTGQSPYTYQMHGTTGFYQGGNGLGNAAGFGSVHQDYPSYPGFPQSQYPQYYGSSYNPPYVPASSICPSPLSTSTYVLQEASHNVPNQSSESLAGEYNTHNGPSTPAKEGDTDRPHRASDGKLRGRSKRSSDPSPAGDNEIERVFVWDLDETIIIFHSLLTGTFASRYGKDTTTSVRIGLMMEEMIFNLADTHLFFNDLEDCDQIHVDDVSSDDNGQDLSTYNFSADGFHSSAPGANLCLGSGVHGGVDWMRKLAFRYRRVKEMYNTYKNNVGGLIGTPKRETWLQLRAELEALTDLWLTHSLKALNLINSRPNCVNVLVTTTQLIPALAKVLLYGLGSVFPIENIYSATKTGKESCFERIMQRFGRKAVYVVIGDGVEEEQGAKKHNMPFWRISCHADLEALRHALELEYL
Target sequence (Q15475 whole entry, looked up): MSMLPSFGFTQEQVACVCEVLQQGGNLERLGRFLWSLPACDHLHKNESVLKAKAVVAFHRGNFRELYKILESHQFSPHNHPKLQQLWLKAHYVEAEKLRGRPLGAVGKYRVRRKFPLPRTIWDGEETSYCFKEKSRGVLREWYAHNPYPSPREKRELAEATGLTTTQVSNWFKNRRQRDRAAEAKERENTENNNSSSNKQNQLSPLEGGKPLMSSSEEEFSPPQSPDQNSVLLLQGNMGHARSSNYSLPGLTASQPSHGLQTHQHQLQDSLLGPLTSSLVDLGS
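AlphaScreen with GST-Six1 and His-Eya2 (5X mix: 250 nM and 500 nM), glutathione donor and nickel acceptor beads; buffer 50 mM Tris pH 8.0, 300 mM NaCl, 1 mM TCEP; 1 h at 37 C in the dark.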
CtBP-E1A inh: CtBP/E1A binding inhibition. 340,000 tested, 0.49% active. AlphaScreen GST-E1A/His-CtBP binding, 1536-well; stronger effect = lower value. AID 651724. activity change, % (no concentration beside the values); in the data active = activity change below about -65%; inconclusive = mostly about -30% to -63%
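GST-E1A and His-tagged CtBP (125 nM each as 5X stock) were preincubated with pin-transferred compound for 2 h at 37 °C in the dark, then glutathione donor and nickel acceptor beads were added for 1 h before AlphaScreen reading.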
HepG2 tox: counter-screen for TGF-b inhibitors: cytotoxicity in HepG2 cells | HepG2 CAGA-GFP viability, ATP luminescence, 18 h | Potency, µM (titrated, usually from 46.1 µM), most hits filed as cytotoxic | 410,000 tested, 0.76% active | AID 588856
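CellTiter-Glo luminescence gave cytotoxicity after 18 hours at 37 degrees C. The cells were HepG2 CAGA-GFP in 1% FBS DMEM, stimulated with 500 pg/mL TGF-beta after compound addition. %Activity was normalised to no-cell wells (complete cell-killing) and DMSO (no toxicity), and curves were fitted and classified.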
TGFb inhibitor: inhibitors of TGF-b signaling; Potency, µM (highest dose often 46.1 µM), most hits filed as inhibitors; 410,000 tested, 1.2% active; AID 588855; HepG2 CAGA-GFP TGF-b/SMAD3 reporter, GFP fluorescence, 18 h; TGF-beta stimulated, 500 pg/mL final; note: nearly all actives have a fitted effect of over 65% in size
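TGF-beta reporter screen: HEPG2 CAGA-GFP, 1% FBS, 500 pg/mL TGF-beta final, 18 h; per-cell GFP summed per well; curves fitted and categorized by class.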
S2 tox: reduces viability in counter-screen for ATXN expression inhibitors | 400,000 tested, 0.49% active | S2 cells (HEK-293 line with an ATXN2-luciferase reporter) viability, CellTiter-Fluor protease fluorescence, 24 h | Potency, µM (series often up to 56.7 µM), hits mostly cytotoxic | AID 651635; note: nearly all actives have a fitted effect of over 40% in size
A number is an active result; n = inactive; u = inconclusive; x = no result shown; ! = a repeat was not active. Compounds with a hit are over-represented: about 2.8% of the library has one in this group of screens. Unless noted, calls come from the whole dose curve; as a rule, active = well fitted curve in the direction sought with a large enough effect; inconclusive = small, poorly fitted or top-dose-only effect, or another doubt; inactive = no such curve, though single readings can be large; an effect the other way counts as inactive or inconclusive.

SMILES	ATXN2 expr inh	Six1-Eya2 blk	CtBP-E1A inh	HepG2 tox	TGFb inhibitor	S2 tox
Cc1c(C(=O)N2CCCCC2)sc2ncnc(NCCN(C)C)c12	x	x	x	x	x	n
COc1ccc2c(c1)CCc1cnc(-n3ncc(C(=O)N4CCN(CCO)CC4)c3C3CC3)nc1-2	x	x	x	x	x	n
O=[N+]([O-])c1cccc(C=NNc2ccc3ccccc3n2)c1O	u	-91.0	-95.0	n	u	u
CCOC(=O)c1ccc(NC(=O)C(C)N(c2ccc(OCC)cc2)S(C)(=O)=O)cc1 (configuration not stated)	n	x	x	n	n	n
Cc1ccc(NC(=S)c2nc3ccccc3[nH]2)cc1	n	-81	-72	n	u	n
CCCCCCCCCCOC(=O)Cn1c(COc2cccc(C)c2)[n+](C)c2ccccc21	n	n	n	n	u	n
COc1ccccc1N(C)c1cc2c(c3c1ccn3C)C1CCC2O1 (configuration not stated)	n	n	u	n	16µM	u
COc1cccc(CNC(=O)c2cnc3sc(N4CCCC4)nn3c2=O)c1OC	x	x	x	n	n	x
COC(=O)c1ccc(NC(=O)CCc2c(C)nc3c(c(C)nn3C(C)(C)C)c2C)cc1	n	x	x	n	15.8µM	n
CCCCCCN1C[C@H](O)[C@@H](n2cc(-c3ccc(F)cc3)nn2)C[C@@H]1c1ccc(Cl)cc1	u	n	n	n	u	u
O=S(=O)(c1cccc(Cl)c1)n1c(/C=C/c2ccccc2Cl)nc2ccccc21	x	x	x	10µM	u	x
COC(=O)c1sc(=S)sc1C(=O)OC	n	-89.4	n	n	u	n
O=C(NNC(=O)c1ccccn1)c1ccc(OC(F)F)cc1	u	-84	-78	n	n	u
Oc1cc(-c2nc3ccccc3s2)cc2c1OCCN(Cc1cccn1-c1ncccn1)C2	x	x	x	x	x	n
CC(C)CC(=O)Nc1nc2ccc(S(C)(=O)=O)cc2s1	n	n	n	11.2µM	n	n
COc1ccccc1-c1ccc2c(c1)C(C)(Cc1ccc(Cl)c(Cl)c1)C(=O)N2 (configuration not stated)	u	n	n	n	14.1µM	u
Cc1ccc(C)c(Nc2nc3nonc3nc2Nc2cccc(C)c2C)c1	u	x	x	n	6.3µM	x
CC(=O)NC(C)c1ccc(Oc2ccc(OC(C)C)cc2)cc1 (configuration not stated)	n	x	x	x	x	x
CC(C)(C)n1ncc2c(=O)n(Cc3c(F)ccc(F)c3Cl)cnc21	x	x	x	n	n	x
CN1CCN(C2=C(Cl)C(=O)C(c3cnc(N4CCCCC4)s3)=C(Cl)C2=O)CC1	u	n	n	n	u	25µM
CCCc1cc(=O)[nH]c(SCC(=O)NCCCC(=O)OCC)n1	n	n	n	0.45µM	n	n
O=C(CSc1ncccn1)NCc1ccc(F)cc1	n	n	n	n	n	n
O=C(N/N=C/c1ccc(O)cc1O)c1ccncc1	22µM	-93	-91	n	n	n
O=C(N/N=C/c1cccnc1)c1cccc(Br)c1	n	n	n	n	n	n
COc1ccc(/C=C/c2cc[n+](C)c3ccccc23)cc1OC	x	x	x	n	n	x
SMILES	ATXN2 expr inh	Six1-Eya2 blk	CtBP-E1A inh	HepG2 tox	TGFb inhibitor	S2 tox
O=C(Nc1ccc(OC(F)F)cc1)c1nc(S(=O)(=O)Cc2ccccc2F)ncc1Cl	x	x	x	11µM	13µM	x
Cc1cc(Br)cc2c1N(Cc1ccccc1OC(C)C)C(=O)C2=O	x	x	x	10µM	x	x
CC(=O)N1CCC(N(Cc2ccco2)C(=O)Nc2ccc(Br)cc2F)CC1	n	x	x	n	n	n
CN1/C(=C\C(=S)NC(=O)c2ccc([N+](=O)[O-])cc2)C(C)(C)c2ccccc21	n	u	u	n	n	n
O=C(/C=C/c1ccc([N+](=O)[O-])cc1)OCC(=O)N1CCCC1	n	n	-68.4	n	n	n
CCC1Oc2ccccc2N(CC(=O)NCc2cc(OC)ccc2OC)C1=O (configuration not stated)	x	x	x	n	n	x
COc1ccc(Br)cc1/C=N/NC(=O)c1ccc(COc2ccc3c(c2)CCC3)o1	n	n	n	n	n	n
COc1ccc(C(=O)NCCN2Cc3cc(C)ccc3OC(C)C2)c(OC)n1 (configuration not stated)	x	x	x	x	x	n
O=C(CSc1ccc(-c2ccccc2)nn1)NC1CCCCC1	n	n	n	n	n	n
CC(O)(c1cccc(F)c1)c1nc(-c2cccc(C(F)(F)F)c2)cs1 (configuration not stated)	u	n	n	15.8µM	u	u
Cc1c(C(=O)Nc2ccc3c(c2)OCCO3)sc2nc(-c3ccccc3)cn12	31.6µM	n	n	n	n	x
Cc1cc(SCC(=O)N/N=C/c2ccc(O)cc2O)c(C)cc1Br	17.8µM	n	n	n	n	n
Cc1cc(C(=O)NCC2CCC3(CCN(Cc4ccc(-c5ccccc5)cc4)CC3)O2)n(C)n1 (configuration not stated)	x	x	x	x	x	n
O=C(Oc1cccc2cccnc12)c1ccc(Br)o1	n	n	n	n	n	n
CN1C/C(=C/c2ccncc2)C(=O)/C(=C/c2ccncc2)C1	n	n	n	n	n	n
Nc1ccc(/C=C/c2ccc3ncccc3c2)cc1	x	n	x	7.08µM!	u	n
C/C(=N\NC(N)=S)C1=CCC2C3CC[C@H]4CC(O)CC[C@]4(C)C3CC[C@]12C (some centres not stated)	x	n	x	n	u	4.5µM
COc1ccc(C(=O)/C=C/C(=O)N(CC(=O)NC2CCCCC2)Cc2ccccc2)c(O)c1	u	n	n	n	u	u
CC1(C)[C@@H](OC(=O)CCC(=O)O)CC[C@]2(C)[C@H]3C(=O)C=C4[C@@H]5C[C@@](C)(C(=O)O)CC[C@]5(C)CC[C@@]4(C)[C@]3(C)CC[C@@H]12	n	x	x	x	x	n
CN1/C(=C\C(=S)NC(=O)c2cccc(Br)c2)C(C)(C)c2ccccc21	u	-73	-70	n	u	u
COc1cccc(CNCc2ccc(OC)cc2OC)c1	n	n	n	n	n	n
Cc1ccc(CNc2ncnc3ccc(-c4ccoc4C)cc23)o1	n	x	x	n	15.8µM	n
NC(Cc1ccc(C(F)(F)F)cc1)c1csc(Nc2cc(NCc3ccco3)ncn2)n1 (configuration not stated)	14.1µM	n	n	20µM	u	25.1µM
CC(C)c1ccc(OCc2cccc(C(=O)N/N=C/c3cccnc3)c2)cc1	11µM	n	n	n	n	n
